We go through 22 molecules from PubChem BioAssay (Tox21).

Assay [1] has as its target Thyrotropin receptor (Homo sapiens) (UniProt P16473). The experiment in a line: qHTS assay to identify small molecule antagonists of the thyroid stimulating hormone receptor (TSHR) signaling pathway (AID 1259385; calls by dose curve; note: nearly all actives have a fitted effect of over 20% in size). The method in brief: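 TSHR-HEK293 cells were plated and held 18 h at 37C/5% CO2, then given compound plus Ro20-1724 and stimulated with TSH at 1.5 ng/mL final. After 30 min at room temperature, cAMP was detected with cAMP-d2/anti-cAMP-cryptate (1 h) by fluorescence.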
For orientation: qHTS replaces the single test concentration by a dilution series.

Assay [2] in a line: qHTS assay to identify small molecule agonists of the estrogen receptor alpha (ER-alpha) signaling pathway in the presence of an antagonist - cell viability counter screen (AID 1259386).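 Note: series mostly up to about 92 µM; cells exposed to compounds for 22 h at 37 °C before the viability read; nearly all actives have a fitted effect of over 30% in size.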 The gist of the method:
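Using estrogen-depleted VM7Luc4E2 cells, the 15-concentration compound series was applied together with 10.0nM ICI-182,780 and incubated 22hr at 37C/5% CO2. Cell viability was then scored by CellTiter-Fluor.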

For assay [3], the target named is Progesterone receptor (Homo sapiens) (UniProt P06401). The experiment in a line: qHTS assay to identify small molecule agonists of the progesterone receptor (PR) signaling pathway (AID 1346784; calls by dose curve; note: nearly all actives have a fitted effect of over 30% in size; note: potency is the fitted concentration of half-maximal effect). The method in brief:
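Agonist mode, quantitative HTS format in a HEK 293T line expressing a UAS-controlled beta-lactamase reporter; 16 hr compound exposure at 37C in 2% charcoal-stripped FBS, then LiveBLAzer B/G FRET fluorescence.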

Assay [4] shares this target. Briefly: qHTS assay to identify small molecule antagonists of the progesterone receptor (PR) signaling pathway (AID 1346795; active = well fitted inhibition curve with a large enough effect in the signal ratio in the repeat runs, not every such curve was filed as active; the % refers to the signal ratio). The gist of the method: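 HEK293T PR-UAS-bla reporter cells in charcoal-stripped serum (2%) received compound after a 6 hr settling period, followed by R5020 agonist at 1 nM final; 16 hr incubation preceded the FRET substrate step and fluorescence measurement.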

Assay [5] is described as follows: qHTS assay to identify small molecule antagonists of the progesterone receptor (PR) signaling pathway - cell viability counter screen (AID 1346798). Note: series mostly up to about 92 µM; nearly all actives have a fitted effect of over 50% in size. The gist of the method: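 Same-well multiplex: after 16 hr at 37C with compound and R5020 stimulation, HEK293T cells carrying a UAS-bla reporter received LiveBLAzer substrate (2 hr RT), then CellTiter-Glo (30 min RT) for luminescent viability.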

A short description of assay [6]: qHTS assay to identify small molecule agonists of the progesterone receptor (PR) signaling pathway - cell viability counter screen (AID 1346799; calls by dose curve; note: nearly all actives have a fitted effect of over 45% in size). The gist of the method:
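Counter screen for cytotoxicity: compound-treated PR-UAS-bla HEK293T cells (16 hr, 37C, 5% CO2) were assayed with CellTiter-Glo, luminescence measured after 30 min at room temperature.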

Assay [7] can be described thus: qHTS assay to identify small molecule antagonists of the TGF-beta/Smad signaling pathway - cell viability counter screen (AID 1346824). Note: nearly all actives have a fitted effect of over 50% in size. The method in brief: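 SBE-bla HEK 293T cells were plated overnight at 37 C, then given compounds in DMSO plus TGF-beta1 (added as 0.25 ng/mL solution) for 5 hr. After the bla read, CellTiter-Glo was added to the same wells and luminescence read after 30 min at room temperature.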

The nature of assay [8]: qHTS assay to identify small molecule agonists of the TGF-beta/Smad signaling pathway - cell viability counter screen (AID 1346829). Note: top concentration of the series differs between compounds; nearly all actives have a fitted effect of over 45% in size. The method in brief: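 Same-well cytotoxicity: CellTiter-Glo added after the 2 hr room-temperature beta-lactamase substrate step, luminescence measured 30 min later; cells had 5 hr of compound at 37 C.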
Assay [9] is described as follows: qHTS assay to identify small molecule agonists of the TGF-beta/Smad signaling pathway (AID 1346859; active = well fitted activation curve with a large enough effect in the signal ratio in the repeat runs, not every such curve was filed as active; the % refers to the signal ratio; note: series mostly up to about 77 µM). The gist of the method: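 Smad-responsive beta-lactamase reporter cells (HEK 293T) received compounds from DMSO stocks after overnight attachment, were incubated 5 hr, then treated 2 hr with FRET substrate before dual-emission fluorescence measurement (405 nm excitation).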

The target in assay [10] is Thyrotropin-releasing hormone receptor (Homo sapiens) (UniProt P34981). Briefly: qHTS assay to identify small molecule antagonists of the thyrotropin-releasing hormone receptor (TRHR) signaling pathway (AID 1346877; active = well fitted inhibition curve with a large enough effect in the repeat runs, not every such curve was filed as active; note: series mostly up to about 51 µM). The gist of the method:
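Calcium signal in dye-loaded TRHR/HEK293 cells; compounds added 5 min before TRH (1 nM final); fluorescence monitored 3 min at 1 s steps.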

Values without a mark were called inactive. Results filed as inconclusive are left out. Activity calls are given as the source filed them. Unless noted, calls come from the whole dose curve; as a rule, active = well fitted curve in the direction sought with a large enough effect in the repeat runs; inconclusive = weak or mixed curves; inactive = no such curve, though single readings can be large; an effect the other way counts as inactive or inconclusive.
% is set by controls: 0 for no effect and ±100 for the full control effect.

Progesterone receptor (Homo sapiens), sequence (P06401 whole entry, looked up): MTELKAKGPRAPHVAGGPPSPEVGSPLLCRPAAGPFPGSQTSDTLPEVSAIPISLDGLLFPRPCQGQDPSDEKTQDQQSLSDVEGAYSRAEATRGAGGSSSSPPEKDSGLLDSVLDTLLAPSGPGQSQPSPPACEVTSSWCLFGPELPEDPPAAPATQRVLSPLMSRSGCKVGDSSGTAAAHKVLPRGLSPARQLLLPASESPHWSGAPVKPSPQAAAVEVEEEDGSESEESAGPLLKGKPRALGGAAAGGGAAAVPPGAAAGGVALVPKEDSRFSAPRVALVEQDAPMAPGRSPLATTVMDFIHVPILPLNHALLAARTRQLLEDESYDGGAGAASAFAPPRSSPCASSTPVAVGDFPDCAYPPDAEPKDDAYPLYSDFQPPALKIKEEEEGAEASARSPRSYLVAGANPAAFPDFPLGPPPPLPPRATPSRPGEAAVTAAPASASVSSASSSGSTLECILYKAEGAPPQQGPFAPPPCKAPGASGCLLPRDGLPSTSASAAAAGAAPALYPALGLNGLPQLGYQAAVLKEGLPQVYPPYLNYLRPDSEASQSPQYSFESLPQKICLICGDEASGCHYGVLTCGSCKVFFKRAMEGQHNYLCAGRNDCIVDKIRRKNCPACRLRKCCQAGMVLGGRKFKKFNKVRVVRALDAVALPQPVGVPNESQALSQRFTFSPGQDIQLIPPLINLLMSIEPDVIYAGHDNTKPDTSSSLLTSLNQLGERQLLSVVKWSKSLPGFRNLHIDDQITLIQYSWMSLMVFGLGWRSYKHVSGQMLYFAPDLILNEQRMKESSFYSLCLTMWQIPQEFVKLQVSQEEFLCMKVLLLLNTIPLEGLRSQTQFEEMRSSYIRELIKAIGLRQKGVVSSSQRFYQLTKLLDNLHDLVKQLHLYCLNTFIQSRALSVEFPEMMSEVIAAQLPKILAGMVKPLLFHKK
Thyrotropin-releasing hormone receptor (Homo sapiens), sequence (P34981 whole entry, looked up): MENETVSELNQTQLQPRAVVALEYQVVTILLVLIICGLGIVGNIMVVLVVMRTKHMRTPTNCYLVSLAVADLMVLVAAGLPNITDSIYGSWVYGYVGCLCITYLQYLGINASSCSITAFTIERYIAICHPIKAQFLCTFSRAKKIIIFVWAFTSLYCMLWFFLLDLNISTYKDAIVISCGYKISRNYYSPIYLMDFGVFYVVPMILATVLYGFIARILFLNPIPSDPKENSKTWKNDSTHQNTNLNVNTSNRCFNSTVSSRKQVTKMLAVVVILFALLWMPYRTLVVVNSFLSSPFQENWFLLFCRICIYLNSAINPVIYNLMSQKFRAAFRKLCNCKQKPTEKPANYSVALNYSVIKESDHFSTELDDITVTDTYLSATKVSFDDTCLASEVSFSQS
Thyrotropin receptor (Homo sapiens), sequence (P16473 whole entry, looked up): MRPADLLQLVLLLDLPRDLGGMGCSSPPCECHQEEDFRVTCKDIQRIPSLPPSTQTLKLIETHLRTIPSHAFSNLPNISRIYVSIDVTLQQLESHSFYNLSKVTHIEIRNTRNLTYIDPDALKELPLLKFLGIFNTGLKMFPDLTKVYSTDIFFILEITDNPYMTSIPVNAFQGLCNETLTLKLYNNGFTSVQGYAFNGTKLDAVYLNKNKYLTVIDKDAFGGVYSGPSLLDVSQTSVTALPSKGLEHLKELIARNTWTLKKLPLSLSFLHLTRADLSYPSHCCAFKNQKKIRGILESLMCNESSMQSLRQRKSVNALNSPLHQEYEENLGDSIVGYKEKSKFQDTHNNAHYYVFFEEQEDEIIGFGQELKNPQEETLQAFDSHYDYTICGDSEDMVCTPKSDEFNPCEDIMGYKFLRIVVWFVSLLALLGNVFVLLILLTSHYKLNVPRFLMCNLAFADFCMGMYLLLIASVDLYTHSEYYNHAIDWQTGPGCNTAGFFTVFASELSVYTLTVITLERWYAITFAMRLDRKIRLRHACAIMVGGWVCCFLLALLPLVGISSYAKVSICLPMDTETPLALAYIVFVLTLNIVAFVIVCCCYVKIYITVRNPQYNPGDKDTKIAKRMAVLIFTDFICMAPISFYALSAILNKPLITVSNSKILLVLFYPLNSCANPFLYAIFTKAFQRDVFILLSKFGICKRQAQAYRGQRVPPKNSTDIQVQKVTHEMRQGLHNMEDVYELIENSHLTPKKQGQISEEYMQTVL

`C[N+](C)(C)CCOC(N)=O`: the Potency result in [1], in [2], in [3], in [4], in assay [5] and in assay [6] was “inactive” each time. Besides, the outcome in assay [7], in assay [8], in [9] and in assay [10] was inactive.
For `N#C[C@@H]1C[C@@H]2C[C@@H]2N1C(=O)[C@@H](N)C12CC3CC(CC(O)(C3)C1)C2`, the Potency result in assay [1], in assay [2], in assay [3], in [4], in assay [5] and in [6] was “inactive” in each case. Also, the molecule was classed as inactive in assay [7], in [8] and in assay [9].
With `COC(=O)c1cc(Cl)ccc1NS(=O)(=O)C(F)(F)F`, the Potency entry in assay [1], in [2], in [3], in [4], in assay [5] and in assay [6] was “inactive” each time. Besides, the outcome in [7], in assay [8], in [9] and in assay [10] was inactive.
Regarding `CC(N)CN` (configuration not stated), the Potency entry in assay [1], in assay [2], in assay [3], in [4], in [5] and in assay [6] was “inactive” in each case. The outcome in [7], in assay [8] and in [9] was inactive.
As for `CC(=O)Nc1ccccc1C`, the Potency entry in assay [1], in assay [2], in [3], in assay [4], in [5] and in assay [6] was “inactive” each time. The outcome in assay [7], in assay [8], in assay [9] and in assay [10] was inactive.
As to `CCOC(=O)OCC`, the Potency result in [1], in assay [2], in [3], in assay [4], in assay [5] and in [6] was “inactive” throughout. The call in assay [7], in assay [8], in [9] and in assay [10] was inactive.
For the molecule `C=CCCCCCCCCCCCCCCCC`, the activity change, negative = inhibition was -0.238% [at 8.39 µM] in [1] and 15.4% [at 8.39 µM] in assay [4]. Further, the activity change, negative = cytotoxicity in assay [2] was -0.26% [at 8.39 µM]; in assay [5], 4.23% [at 8.39 µM]; in assay [6], 14.5% [at 8.39 µM]; in assay [8] it was 3.28% [at 6.97 µM]. In addition, the Potency in assay [3] was 0.733 µM (active). For the same molecule, in assay [7], the viability change, negative = cytotoxic is 2.26% [at 6.97 µM]. Also, the activation in [9] was 2.93% [at 6.97 µM].
Consider `Nc1nc(Cl)nc2c1ncn2[C@@H]1O[C@H](CO)[C@@H](O)[C@@H]1F`, for which the Potency result in [1], in assay [2], in assay [3], in assay [4], in [5] and in assay [6] was “inactive” in each case. Also, the molecule was called inactive in [7], in assay [8], in assay [9] and in [10].
In the case of `c1ccc(COCc2ccccc2)cc1`, the Potency result in assay [1], in assay [2], in [3], in [4], in [5] and in assay [6] was “inactive” each time. In addition, the molecule was classed as inactive in assay [7], in assay [8], in assay [9] and in assay [10].
Take `CCCCCCCCCCCCCCCCBr`: the activity change, negative = inhibition is -0.923% [at 19 µM] in assay [1] and -0.513% [at 18.9 µM] in assay [4]. Besides, the activity change, negative = cytotoxicity in [2] is 0.981% [at 19 µM]; in assay [5] it was 0.653% [at 18.9 µM]; in assay [6] it was 9.85% [at 19 µM]; in assay [8], -1.12% [at 15.8 µM]. The activation was 1.24% [at 19 µM] in assay [3] and -2.16% [at 15.8 µM] in assay [9]. Further, the viability change, negative = cytotoxic in [7] is -3.09% [at 15.8 µM].
Consider `CC1(C)C(=O)N(Br)C(=O)N1Cl`, for which the Potency entry in assay [1], in assay [2], in [3], in assay [4], in assay [5] and in assay [6] was “inactive” throughout. The molecule was classed as inactive in assay [7], in [8] and in assay [9].
For the molecule `CCCCN(CCCC)C(=S)SSC(=S)N(CCCC)CCCC`, the Potency result in [1], in [2], in assay [3], in assay [4], in assay [5] and in assay [6] was “inactive” throughout. The molecule was classed as inactive in assay [7], in [8], in assay [9] and in assay [10].
Regarding `O=C(NCCCN1CCOCC1)c1ccc(Cl)cc1`, the Potency entry in assay [1], in [2], in assay [3], in assay [4], in [5] and in assay [6] was “inactive” each time. Moreover, the molecule was called inactive in assay [7], in assay [8] and in assay [9].
Consider `CCCCC(CC)CNCC(CC)CCCC` (configuration not stated), for which the Potency entry in assay [1], in [2], in assay [3], in assay [4], in [5] and in assay [6] was “inactive” throughout. In addition, the outcome in [7], in assay [8], in [9] and in assay [10] was inactive.
`CCCCCCCCCOC(C)=O`: the Potency result in [1], in assay [2], in assay [3], in assay [4], in [5] and in [6] was “inactive” in each case. The call in assay [7], in [8] and in assay [9] was inactive.
On to `O=C(O)c1cccnc1C(=O)O`, for which the Potency entry in assay [1], in [2], in assay [3], in assay [4], in assay [5] and in assay [6] was “inactive” throughout. Also, the molecule was called inactive in assay [7], in assay [8] and in assay [9].
With `O=C(O)Cc1ccc(-c2ccccc2)cc1`, the Potency result in assay [1], in assay [2], in assay [3], in assay [4], in assay [5] and in assay [6] was “inactive” throughout. The molecule was classed as inactive in [7], in assay [8] and in [9].
For the molecule `CCN(Cc1cccc(S(=O)(=O)O)c1)c1ccc(C(=C2C=CC(=[N+](CC)Cc3cccc(S(=O)(=O)[O-])c3)C=C2)c2ccccc2)cc1`, the Potency entry in assay [1], in [2], in [3], in assay [4], in assay [5] and in [6] was “inactive” throughout. Moreover, the outcome in [7] and in assay [8] was inactive.
`C=CC(=C)CCCC(C)(C)OC(C)=O`: the Potency entry in [1], in [2], in assay [3], in [4], in [5] and in [6] was “inactive” in each case. The molecule was called inactive in [7], in [8], in [9] and in assay [10].
As for `Cn1c(=O)c2c(ncn2CC(=O)O)n(C)c1=O`, the Potency entry in [1], in assay [2], in [3], in assay [4], in assay [5] and in assay [6] was “inactive” each time. Moreover, the call in assay [7], in [8] and in assay [10] was inactive.
As to `CN1Cc2cc(C(=O)N3CCC(C4CCNCC4)CC3)ccc2N[C@@H](CC(=O)O)C1=O`, the Potency result in [1], in assay [2], in [3], in assay [4], in assay [5] and in assay [6] was “inactive” each time. In addition, the molecule was called inactive in assay [7], in assay [8], in [9] and in assay [10].
For the molecule `CC(CCO)CCc1ccccc1` (configuration not stated), the Potency result in assay [1], in [2], in assay [3], in [4], in [5] and in assay [6] was “inactive” in each case. Further, the molecule was called inactive in assay [7], in [8] and in assay [9].
